In the library only some 12% were active in any assay of this set; here they are far more common.
L3MBTL1 inh = blocks human L3MBTL1. Q9Y468. AlphaScreen L3MBTL1–H3K9me1 peptide binding. Potency, µM (series often up to 57.1 µM), without a hit: at the highest dose activity, negative = inhibition, most hits filed as inhibitors. 0.66% of 230,000 active; further: on the % scale 0 is the no-effect control and ±100 the full control effect; nearly all actives have a fitted effect of over 60% in size
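AlphaScreen proximity signal between nickel-chelate acceptor and streptavidin donor beads (final 10 ug/mL) reports binding of 50 nM L3MBTL1 to 75 nM biotin-H3 K9me1 peptide; complex incubated with compounds 30 min at room temperature; cefsulodin titration as control.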
Sfp inh = inhibitors of Bacillus subtilis Sfp phosphopantetheinyl transferase; Q9F4F7; Biochemical Sfp PPTase activity, qHTS; Potency, µM, for inactives: largest response in the series, negative = inhibition, hits mostly inhibitors; 3.5% of 310,000 active;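 further: the enzyme is Sfp with the accession as filed and its product quenches rhodamine fluorescence; 0% = enzyme reaction without inhibitor and -100% = no enzyme wells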
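Fluorescence-quenching assay: 15 nM Sfp-PPTase preincubated 15 min at room temperature with compound, then 5 uM rhodamine-CoA and 12.5 uM BHQ-2-labelled YbbR peptide added. Fluorescence (ex 525/em 598 nm) read at start and after 30 min; difference gives rate.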
HP1b chromo inh = inhibitors of HP1-beta chromodomain binding to methylated histone tails; AlphaScreen HP1-beta / biotin-H3K9me3 peptide binding; Potency, µM (titrated, usually from 114 µM), inactives show top-dose activity change, negative = inhibition, hits mostly inhibitors; 0.56% of 390,000 active; further: nearly all actives have a fitted effect of over 70% in size
Target sequence (P83916 whole entry, looked up): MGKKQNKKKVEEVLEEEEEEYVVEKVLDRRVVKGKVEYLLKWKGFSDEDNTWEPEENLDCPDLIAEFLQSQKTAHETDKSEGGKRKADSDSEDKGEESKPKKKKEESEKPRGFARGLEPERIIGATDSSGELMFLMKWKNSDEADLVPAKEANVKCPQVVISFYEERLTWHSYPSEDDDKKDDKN
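HP1-beta protein (50 nM final) preincubated 30 min at room temperature with biotinylated H3(1-18)K9me3 peptide (50 nM) in PBS pH 7.4, 0.01% Tween-20, then compound added for 30 min. AlphaScreen streptavidin donor/nickel chelate acceptor beads (10 ug/mL final), 30 min dark, luminescence read.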
JMJD2A Tudor = blocks the human JMJD2A Tudor domain; AlphaScreen JMJD2A-Tudor / H3K4me3 peptide binding; Potency, µM (titrated, usually from 114 µM), without a hit: top-dose activity change, negative = inhibition, usual class: inhibitors; 4.4% of 390,000 active; further: on the % scale 0 is the no-effect control and ±100 the full control effect; nearly all actives have a fitted effect of over 50% in size
BAZ2B block = inhibitors of human BAZ2B bromodomain. AID 504333. 4.4% of 360,000 active. Potency, µM (top dose mostly 114 µM), without a hit: at the highest dose activity change, negative = inhibition, hits mostly inhibitors. AlphaScreen BAZ2B-H3K14Ac peptide displacement. Q9UIF8; further: on the % scale 0 is the no-effect control and ±100 the full control effect; nearly all actives have a fitted effect of over 60% in size
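AlphaScreen luminescence quantifies BAZ2B engagement of H3K14Ac peptide; the protein and biotinylated peptide are both at 50 nM final, buffer PBS pH 7.4 with 0.01% Tween-20, all steps at room temperature.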
G9a inh = G9a (human) methyltransferase inhibition; Q96KQ7; G9a H3K9 monomethylation, AlphaScreen, 2 h; Potency, µM (doses to about 102 µM), inactives show at the highest dose activity, negative = inhibition, hits mostly inhibitors; 8.8% of 350,000 active; AID 504332; further: on the % scale 0 is the no-effect control and ±100 the full control effect; nearly all actives have a fitted effect of over 75% in size
Target sequence (Q96KQ7 913-1193 limits assumed): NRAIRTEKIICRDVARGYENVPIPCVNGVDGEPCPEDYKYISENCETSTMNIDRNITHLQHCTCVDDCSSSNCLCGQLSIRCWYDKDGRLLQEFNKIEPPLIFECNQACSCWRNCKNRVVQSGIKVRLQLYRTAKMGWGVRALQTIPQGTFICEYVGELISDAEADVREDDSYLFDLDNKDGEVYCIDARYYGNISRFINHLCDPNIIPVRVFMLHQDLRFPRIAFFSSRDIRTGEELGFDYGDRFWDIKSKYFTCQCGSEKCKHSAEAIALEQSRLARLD
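Using a bead-based AlphaScreen, monomethylated H3K9 product from 2 h room-temperature reactions (G9a 20 nM, peptide 500 nM, SAM 20 uM) was detected with 0.5 ug/mL rabbit anti-H3K9me1 antibody.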
* marks the source's active call; other numbers are inactive results; ? = inconclusive; nt = no result shown; [ ] = dose if it differs, or a comment. The call rests on the fitted dose curve; in most records, active means well fitted curve in the direction sought with a large enough effect; inconclusive means small, poorly fitted or top-dose-only effect, or another doubt; inactive means no such curve, though single readings can be large; an effect the other way counts as inactive or inconclusive. Potency means the concentration at half of the fitted maximal effect.

SMILES	L3MBTL1 inh	Sfp inh	HP1b chromo inh	JMJD2A Tudor	BAZ2B block	G9a inh
S=c1[nH]c(-c2ccc(Cl)cc2)cs1	?	11µM*	-23%	?	45µM*	35µM*
CCC(C)c1ccccc1N1CC(C(=O)Nc2cccc(S(=O)(=O)N3CCOCC3)c2)CC1=O (stereo not given)	nt	11%	21%	-12%	-17%	3%
CN(C)S(=O)(=O)c1ccc(C(=O)Oc2cc(=O)[nH]c3ccccc23)cc1	3%	7%	44%	-14%	-2%	71µM*
O=C(CN1CCCc2ccccc21)N/N=C/c1c(O)ccc2ccccc12	-8%	6%	?	?	-12%	40µM*
CCc1nnc(NC(=O)CN2CCN(c3ccccc3F)CC2)s1	1%	-1%	45%	-30%	-36%	50µM*
CCCCCCCC[n+]1c(C)n(-c2ccccc2)c2ccc(NC(C)=O)cc21	-3%	-12%	33%	-4%	-17%	40µM*
COCc1nnc(NC(=O)COc2ccc3c(c2)OCO3)s1	nt	56µM*	?	-22%	-31%	22µM*
Cc1cc(C)cc(NC(=O)N2CCC(CN3CCc4ccccc4C3)CC2)c1	nt	nt	27%	-8%	-4%	-7%[59 µM]
CCc1ccc(C(=O)Cn2ccsc2=N)cc1	nt	9%	5%	-23%	?	50µM*
O=C(COC(=O)c1cc(-c2ccco2)nc2ccccc12)NCc1ccccc1	nt	40µM*	26%	-8%	10%	45µM*
CC1(C)CC(=O)C(CC2=C(O)CC(C)(C)CC2=O)=C(O)C1	1%	?	40%	-16%	7%	4.5µM*
CCC(=O)Nc1c(C)nn(-c2ccc(C)c(C)c2)c1C	-3%	5%	8%	1%	-22%	28µM*
CCOc1ccc2ccc(OCC)c(/C=N/n3cnnc3)c2c1	-3%	3%	25%	-21%	10%	25%
CCN(CC)c1ccc(NC(=O)c2ccc(=O)[nH]c2)cc1S(=O)(=O)Nc1ccccc1OC	-19%	14µM*	?	?	nt	2.5µM*
O=C(CC1C(=O)NCCN1Cc1cccc(F)c1F)NCCCC1CCCC1 (stereo not given)	nt	3%	39%	-11%	-19%	50µM*
CC(=O)N(Cc1cccnc1)c1nc2c(C)cc(C)cc2s1	nt	nt	17%	-7%	-13%	?
CCCCC(=O)Nc1nnnn1CCC	1%	3%	-15%	-5%	-2%	-1%[59 µM]
[O-]C1=N/[N+](=C/c2ccc(Cl)c(Cl)c2)CC1	nt	-16%	17%	-20%	1%	?
O=C(CSc1nc(-c2ccc(F)cc2)[nH]c1-c1ccc(F)cc1)Nc1ccc2c(c1)OCO2	nt	nt	46%	-13%	?	13%[59 µM]
O=C(CSc1nc(=O)n(CCN2CCOCC2)c2c1CCC2)Nc1ccc(Cl)c(Cl)c1	nt	nt	26%	-16%	-3%	1%[59 µM]
N#CCCN(CC#Cc1ccccc1)OCc1ccccc1	nt	4%	nt	nt	nt	nt
O=[N+]([O-])c1ccc(/C=N\N2CCN(c3ccc(Cl)cc3)CC2)cc1	-1%	7%	40%	-5%	1%	-31%
O=C1N[C@H](Cc2ccccc2)C(=O)N1Cc1cccc2ccccc12	nt	-13%	nt	nt	nt	nt
Cc1ccc(NC2CCCN(C(=O)c3cn4cccc(C)c4n3)C2)cc1C (stereo not given)	nt	15%	6%	-18%	-25%	?
COc1ccc(S(=O)(=O)Nc2cc(C)c(O)cc2C(C)C)cc1	-5%	1%	5%	-34%	5%	25µM*
SMILES	L3MBTL1 inh	Sfp inh	HP1b chromo inh	JMJD2A Tudor	BAZ2B block	G9a inh
COc1ccc(/C=C/C2=CC3(C)CC2(C)C(c2ccc(OC)cc2)CC3=O)cc1 (stereo not given)	nt	-24%	nt	nt	nt	nt
CN(C)S(=O)(=O)c1ccc(NC(=O)CN2CCCc3ccccc32)cc1	-9%	2%	-19%	?	?	40µM*
O=C(C1CCCCC1)N(CCN1CCN(c2ccccc2CO)CC1)c1ccccn1	nt	22%	nt	nt	nt	13%[59 µM]
CCC1=C2CC[C@H]3C(=O)N(C)C(=O)[C@H]3[C@H]2[C@@]2(C)C(=NCc3ccccc3)OC(=O)N2C1=O	nt	19%	nt	nt	nt	nt
COc1cc(CN2CCCCC2)ccc1OCc1ccccc1	-3%	-18%	?	32µM*	?	nt
Cc1cc(OCC[N+]2(C)CCCCC2)nc2ccccc12	nt	19%	-19%	40µM*	-11%	?
CC(=O)Nc1ccc(OCC(=O)N(CC(C)C)C2CCS(=O)(=O)C2)cc1 (stereo not given)	7%	12%	36%	-5%	0%	-6%
Cc1cccc(N=C2NC(=O)/C(=C/c3cccn3C)S2)c1C	-7%	79µM*	-16%	?	32µM*	?
COc1ccc(CN(C)C(=O)c2[nH]c(C)c(C(C)=O)c2C)cc1F	nt	5%	13%	-8%	-11%	25%
COc1cc(OC)cc(C(=O)Nc2ccc(NC(=O)c3ccco3)c(C)c2)c1	nt	11%	0%	-18%	-26%	50µM*
NC(C(=O)O)C(CC(=O)O)c1ccc(Cl)cc1 (stereo not given)	nt	50µM*	nt	nt	nt	26%[59 µM]
COc1ccc(S(=O)(=O)Nc2ccc(C(N)=O)cc2)cc1C(=O)N1CCCCCC1	nt	9%	18%	3%	-2%	10%
c1ccc2c(c1)nnn2Cc1nnc2sc(-c3ccncc3)nn12	-4%	40µM*	?	-3%	2%	?
CCC(=O)N(CCC(c1ccc(C)cc1)c1ccco1)Cc1ccco1 (stereo not given)	-5%	?	-9%	?	50µM*	?
CCCc1ccc(OCC(=O)Nc2sc3c(c2C(=O)OCC)CCC(C(C)(C)C)C3)cc1 (stereo not given)	nt	nt	21%	-9%	-15%	-44%[59 µM]
COc1ccc(-n2nc(C(=O)Nc3cc(C)ccn3)c3c4ccccc4n(C)c3c2=O)cc1	nt	nt	24%	-1%	nt	?
CC(C)(C)c1ccccc1OCCCCN1CCCC1	nt	9%	33%	-6%	0%	-8%
O=C(CNc1cccc(S(=O)(=O)N2CCOCC2)c1)Nc1ccccc1F	nt	17%	33%	-8%	-13%	25%
C#CCOCCOCCOCCNc1nc(N2CCN(C(=O)[C@H](CCCN=C(N)N)n3cc(C(N)[C@@H](C)CC)nn3)CC2)nc(N2CCN(C(=O)[C@H](CC(N)=O)n3cc([C@@H](N)CC(N)=O)nn3)CC2)n1 (stereo not given in full)	-2%	nt	6%	22µM*	nt	nt
